# Assay results as given in the supplement of paper PMC9399229.
# Values joined by “and” are separate entries in the source; they are usually repeats but may differ in a detail not shown here. Equal entries are not always repeated. Structures can show the parent of a compound that is named as a salt. ± gives the standard deviation of the averaged measurements. The full ranking holds about 1,900 compounds; the median of “relative cell viability (CellTiter-Glo), compound alone” is about 1, and the lowest 2% start at about 0.16. Many of the other results were omitted from the sample, so the lowest values are more common in it than they were.
# Tested on: Hep3B
# Test: relative cell viability (CellTiter-Glo), compound alone (fraction); higher = more viable cells (less growth inhibition)
# Details: cabozantinib 0 µM; 4 days
row,SMILES,relative cell viability
1,CN1CCN(c2ccc(Nc3cc(-c4cccc(-n5ccc6cc(C7CC7)cc(F)c6c5=O)c4CO)cn(C)c3=O)nc2)CC1,1.1 ± 0.14
2,Cc1cc(NC(=O)c2cccc(NC(=O)/C=C/CN(C)C)c2)ccc1Nc1nccc(-c2cccnc2)n1,0.837 ± 0.011
3,O=C(c1cncc(Br)c1)N1CCC(N2CCCC2)CC1,1.03 ± 0.058
4,O=C(COc1cccc2c(=O)[nH]ccc12)c1ccccc1,1.16 ± 0.033
5,CC(C)c1ccc(NC(=O)Cn2cnc3c2c(=O)n(C)c(=O)n3C)cc1,1.02 ± 0.041
6,Cc1ccc(C(=O)N(CCCN)[C@@H](c2oc3cc(Cl)ccc3c(=O)c2Cc2ccccc2)C(C)C)cc1,0.245 ± 0.0053
7,CC1=C(C(=O)Nc2cc3cn[nH]c3cc2F)C(c2ccc(C(F)(F)F)cc2)CC(=O)N1 (configuration not stated),1.3 ± 0.16
8,CN(C)C(=S)NN=C(c1ccccn1)c1ccccn1,0.265 ± 0.025
9,C/C(=N\NC(=S)N1CCC1)c1ccccn1,0.0813 ± 0.0087
10,CCN(CC)C(=S)SSC(=S)N(CC)CC [Disulfiram],0.134 ± 0.012
11,CN1CCN(c2ccc(OC(F)(F)F)c(Nc3ncc4c(n3)-c3c(c(C(N)=O)nn3CCO)CC4)c2)CC1,0.48 ± 0.02
12,O=C(N/N=C/c1ccc(O)c(O)c1)c1cc2ccccc2cc1O [Dynasore],0.932 ± 0.05
13,Cc1nc2c([nH]1)-c1ccccc1N(C(=O)c1ccc(NC(=O)c3ccccc3-c3ccccc3)cc1)CC2 [Conivaptan HCl],1.12 ± 0.15
14,C[C@@H](O[C@H]1OCCN(Cc2nn(P(=O)(O)O)c(=O)[nH]2)[C@H]1c1ccc(F)cc1)c1cc(C(F)(F)F)cc(C(F)(F)F)c1 [Fosaprepitant dimeglumine salt],1.04 ± 0.1
15,O=C(O)C1=CO[C@@H](O[C@@H]2O[C@H](CO)[C@@H](O)[C@H](O)[C@H]2O)[C@@H]2C(CO)=CC[C@H]12 [Geniposidic acid],1.04 ± 0.16
16,COc1cc(N2CCC(N)CC2)ccc1Nc1ncc(Cl)c(-c2c[nH]c3ccccc23)n1,0.138 ± 0.00027
17,CCOc1cc(N2CCC(O)CC2)ccc1Nc1ncc2c(n1)N(C)c1ccccc1C(=O)N2C,1.14 ± 0.05
18,CNC(=O)c1ccccc1Nc1nc(Nc2ccc(N3CCOCC3)cc2OC)ncc1Cl,0.273 ± 0.0076
19,Nc1ncnc2c1C(=O)N(c1ccc([C@H]3CC[C@H](CC(=O)O)CC3)cc1)CCO2,1.289 ± 0.0053
20,CC(C)C[C@H](NP(=O)(O)O[C@@H]1O[C@@H](C)[C@H](O)[C@@H](O)[C@H]1O)C(=O)N[C@@H](Cc1c[nH]c2ccccc12)C(=O)O [Phosphoramidon Disodium Salt],1.169 ± 0.0058
21,Cn1nnc2c(C(N)=O)ncn2c1=O [Temozolomide],1.25 ± 0.15
22,Cc1cc(N2CCOCC2)ccc1Nc1nc(NC2CCCCC2)c2[nH]cnc2n1,0.971 ± 0.072
23,CC(C)(C)c1ccc(-c2nc3ccccc3[nH]2)cc1,0.591 ± 0.042
24,COc1cc2c(c(OC)c1OC)-c1c(cc3c(c1OC)OCO3)CC(C)C(C)C2 (configuration not stated) [Schisandrin B (Sch B)],0.988 ± 0.053

row,SMILES,relative cell viability
1,Nc1ccc2ncnc(NCCc3ccc(Oc4ccccc4)cc3)c2c1,1.22 ± 0.066
2,Cn1nnc(-c2ccc3c(c2)[nH]c2nc(Cc4ccccc4)nc(NC4CCC(N)CC4)c23)n1 (configuration not stated),0.194 ± 0.0028
3,CN(C)CCC[C@@]1(c2ccc(F)cc2)OCc2cc(C#N)ccc21 [Escitalopram Oxalate],1.13 ± 0.13
4,N#CSc1cc(SC#N)c(N)nc1N,1.061 ± 0.0035
5,CCOC(=O)c1ccc(N2NC(=O)C(=Cc3ccc([N+](=O)[O-])o3)C2=O)cc1,0.977 ± 0.14
6,Cn1cc(-c2ccc3c(c2)CCN3C(=O)Cc2cccc(C(F)(F)F)c2)c2c(N)ncnc21,1.34 ± 0.066
7,CC(C)(C)c1cc(C(=O)C(C#N)=NNc2cccc(Cl)c2)no1,1.11 ± 0.17
8,O=C(NC1CCOCC1)c1ccc(-c2cc(-c3c[nH]nc3-c3ccccn3)ccn2)cc1,1.23 ± 0.2
9,O=C(NC1CCNCC1)c1n[nH]cc1NC(=O)c1c(Cl)cccc1Cl,0.157 and 0.162
10,CC(=O)OCOC(=O)CN(CC(=O)OCOC(C)=O)c1ccccc1OCCOc1ccccc1N(CC(=O)OCOC(C)=O)CC(=O)OCOC(C)=O,1.12 ± 0.016
11,CNC(=O)[C@@H](c1ccccc1)N1CCc2cc(OC)c(OC)cc2[C@@H]1CCc1ccc(C(F)(F)F)cc1 [Almorexant HCl],1.19 ± 0.11
12,Cc1c(N(C)C)c(=O)n(-c2ccccc2)n1C [Amidopyrine],1.07 ± 0.062
13,COc1ccc2c(Oc3ccc(NC(=O)c4c(C)n(CC(C)(C)O)n(-c5ccccc5)c4=O)nc3)ccnc2c1,1.16 ± 0.024
14,O=C(NNc1nc2cc(F)ccc2n2cccc12)c1cnccn1,0.383 ± 0.013
15,C=C1C(=O)[C@]23[C@H](O)[C@H]1CC[C@H]2[C@@]12CO[C@]3(O)[C@@H](O)[C@@H]1C(C)(C)CC[C@@H]2O [Oridonin],0.9649 ± 0.0085
16,CCS(=O)(=O)N1CC(CC#N)(n2cc(-c3ncnc4[nH]ccc34)cn2)C1,0.983 ± 0.088
17,CO[C@H]1/C=C\C=C(/C)C(=O)NC2=CC(=O)C(NCCN(C)C)=C(C[C@@H](C)C[C@H](OC)[C@H](O)[C@@H](C)/C=C(\C)[C@@H]1OC(N)=O)C2=O [17-DMAG (Alvespimycin) HCl],0.267 ± 0.043
18,CN1CC[C@H](c2c(O)cc(O)c3c(=O)cc(-c4ccccc4Cl)oc23)[C@H](O)C1 [Flavopiridol HCl],0.183 ± 0.015
19,CN1CC[C@H](c2c(O)cc(O)c3c(=O)cc(-c4ccccc4Cl)oc23)[C@H](O)C1 [Flavopiridol (Alvocidib)],0.143 ± 0.043
20,CC(=O)N1c2ccc(-c3ccc(C(=O)O)cc3)cc2[C@H](Nc2ccc(Cl)cc2)C[C@@H]1C,0.698 ± 0.027
21,N#Cc1c(NC(=O)c2cccc3ccccc23)sc2c1CCCC2 [JNK Inhibitor IX],1.1 ± 0.056
22,Cc1cc2c(cc1CC(=O)c1sccc1S(=O)(=O)Nc1onc(C)c1Cl)OCO2 [Sitaxentan sodium],1.18 ± 0.062
23,COc1cc(OC)c2c(=O)[nH]c(-c3cc(C)c(OCCO)c(C)c3)nc2c1,0.805 ± 0.0086
